mIDH1 inhibitor: human IDH1 R132H inhibition | O75874 | Potency, µM (series often up to 76.6 µM), inactives show at the top dose activity change, negative = inhibition, usual class: inhibitors | IDH1-R132H enzyme, NADPH consumption, diaphorase/resazurin fluorescence | AID 602179 | 390,000 tested, 0.093% active; note: % is set by controls: 0 for no effect and ±100 for the full control effect; nearly all actives have a fitted effect of over 65% in size
Target sequence (O75874 whole entry R132H, stated change not applied): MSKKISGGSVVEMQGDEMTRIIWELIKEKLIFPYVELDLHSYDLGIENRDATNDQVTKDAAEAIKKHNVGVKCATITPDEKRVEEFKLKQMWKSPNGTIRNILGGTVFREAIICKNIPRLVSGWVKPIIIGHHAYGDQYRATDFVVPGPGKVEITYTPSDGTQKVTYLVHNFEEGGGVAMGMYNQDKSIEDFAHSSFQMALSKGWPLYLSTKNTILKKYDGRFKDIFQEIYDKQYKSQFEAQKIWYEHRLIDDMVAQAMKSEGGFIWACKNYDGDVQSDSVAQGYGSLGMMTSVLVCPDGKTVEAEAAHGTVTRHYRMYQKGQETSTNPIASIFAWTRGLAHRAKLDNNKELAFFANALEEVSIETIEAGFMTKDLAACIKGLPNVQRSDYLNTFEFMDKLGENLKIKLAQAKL
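IDH1-R132H (0.5 ug/mL) preincubated 30 min with compound, then NADPH (0.016 mM) and alpha-KG (2 mM) added; 80 min at RT, pH 7.5. Remaining NADPH coupled via diaphorase/resazurin to fluorescence (540/590 nm); concentration-response curves normalized to no-enzyme control.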
Nrf2 block: blocks Nrf2 signaling; A549 ARE-Fluc reporter, luciferase luminescence, 18-24 h; Potency, µM (highest dose often 46 µM), inactives show at the highest dose activity change, negative = inhibition, actives largely listed as inhibitors; 360,000 tested, 2.1% active; AID 504444; note: % is set by controls: 0 for no effect and ±100 for the full control effect; nearly all actives have a fitted effect of over 60% in size
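Cells were seeded and rested 2 h, then exposed to compounds for 18-24 h. CellTiter-Fluor was read first as a viability measure. BugLite was added 15 min before the final luminescent read of ARE-luciferase activity in A549 cells.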
ELG1 DNA repair: blocks ELG1-dependent DNA repair in HEK293T cells. Potency, µM (doses to about 46.1 µM), for the others: at the highest dose activity change, negative = inhibition, actives largely listed as inhibitors. 330,000 tested, 2.3% active. AID 504467. HEK293T ELG1-luciferase reporter, luminescence, 16 h; DNA damage induced by 5-fluorouridine; note: % is set by controls: 0 for no effect and ±100 for the full control effect; nearly all actives have a fitted effect of over 55% in size
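In this reporter screen, reduction of luminescence relative to DMSO vehicle indicated activity. Compounds and 5-fluorouridine were added together to 2,000 cells per well, incubated for 16 hr at 37 °C, then developed with ONE-Glo.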
A549 viability: kills or reduces viability of A549 cells in Nrf2 counter-screen. A549 ARE-Fluc cells, CellTiter-Fluor viability, 18-24 h. Potency, µM (doses to about 46 µM), inactives show top-dose activity change, negative = cytotoxicity, most hits filed as inhibitors. 390,000 tested, 0.16% active. AID 504648; note: % is set by controls: 0 for no effect and ±100 for the full control effect
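A549 ARE-Fluc cells in 5% FBS OPTI-MEM, 5000 cells/well, rested 2 h then exposed to compounds in concentration-response for 18-24 h at 37 °C. Viability by CellTiter-Fluor fluorescence (Ex 405/Em 525) after 30 min; luciferase luminescence (BugLite, 15 min, RT) read afterwards.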
Nrf2 activator: Nrf2 pathway activation | AREc32 ARE-luciferase reporter (MCF7-derived line), luminescence, 24 h | 410,000 tested, 0.31% active | Potency, µM (highest dose often 46.1 µM), for inactives: at the top dose activation, usual class: activators; note: % of control where 0% means no effect; nearly all actives have a fitted effect of over 65% in size
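Cells of the AREc32 ARE-luciferase line are plated in OPTI-MEM containing 5% FBS and left overnight at 37 deg C. Compounds are pinned in, incubation continues 24 hr, and firefly luciferase signal is then measured.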
Active calls of the source: *; u = inconclusive; x = not tested or not shown. Hits are enriched below; roughly 3.8% of the tested compounds scored in any of these assays. Calls come from the whole dose curve; as a rule, active = well fitted curve in the direction sought with a large enough effect; inconclusive = small, poorly fitted or top-dose-only effect, or another doubt; inactive = no such curve, though single readings can be large; an effect the other way counts as inactive or inconclusive. Potency is the fitted concentration of half-maximal effect.

SMILES	mIDH1 inhibitor	Nrf2 block	ELG1 DNA repair	A549 viability	Nrf2 activator
Cc1ccc(CCNC(=O)C(C)n2nc(C)c3c(C)n(-c4ccccc4)nc3c2=O)cc1 (stereo not drawn)	0%	-18%	u	1%	0%
Cc1ccc(-c2nc(Nc3cccc(O)c3)c3ccccc3n2)cc1	0%	2%	21µM*	8%	6%
COc1ccc(-c2cc(C(F)F)n3ncc(C(=O)NCC4CCCO4)c3n2)cc1 (stereo not drawn)	2%	1%	2.1µM*	10%	0%
Cc1ccccc1-n1c(SCC(=O)c2cc(C)n(C)c2C)nnc1-c1ccncc1	-1%	-19%	11µM*	0%	0%
CN(c1ccc(C(=O)NCCSCc2c(F)cccc2Cl)cc1)S(C)(=O)=O	0%	4%	13µM*	1%	-1%
COc1ccc(C2Nc3ccccc3C(=O)N2Cc2ccccc2)cc1COc1ccc(C#N)cc1 (stereo not drawn)	x	-8%	x	2%	x
COc1ccc(C(=O)N2N=C(c3cccc(NS(C)(=O)=O)c3)CC2c2cccs2)cc1 (stereo not drawn)	0%	u	u	-10%	7%
Cc1ccccc1/C=N/NC(=O)CSc1nc2ccccc2o1	10%	3%	u	14%	8%
O=C(c1cc(-c2ccncc2)nc2ccccc12)N1CCN(c2ncccn2)CC1	3%	20%	23µM*	-8%	0%
O=C(Nc1nc(-c2ccccc2)c(-c2ccccc2)s1)c1ccc(S(=O)(=O)N2CCCCC2)cc1	-2%	5%	11%	3%	2%
Cc1noc2ncnc(N3CCCC(C(=O)NCCC(C)C)C3)c12 (stereo not drawn)	-5%	23µM*	x	0%	0%
O=S(=O)(O)c1cc(Cl)cc(N=Nc2ccc(O)cc2O)c1O	2%	-1%	x	u	11%
CSc1ccc(Cl)c(C(=O)Nc2cc(S(=O)(=O)N3CCOCC3)ccc2N2CCOCC2)c1	1%	-9%	18µM*	-1%	0%
Cc1ccc2c(=O)c(C(=O)c3ccc(F)cc3)cn(CC(=O)NCc3ccccc3Cl)c2n1	2%	23%	x	-3%	-1%
Cc1noc(C)c1-c1ccc2ncnc(NCc3ccccc3F)c2c1	x	21µM*	x	3%	x
CCCc1nc2ccccc2c(C(=O)OC(C)C(=O)NCc2ccc3c(c2)OCO3)c1CC (stereo not drawn)	5%	u	21µM*	-1%	0%
Cc1cc(Cl)ccc1NC(=S)NCCC(c1ccccc1)c1ccccc1	8%	16µM*	u	u	3%
Cn1c(CN2CCOCC2)nnc1SCC(=O)Nc1ccc([N+](=O)[O-])cc1O	12%	4%	13µM*	4%	0%
CC(C)(C)OC(=O)Cc1nnc(-c2nc3ccccc3[nH]2)o1	x	u	x	-6%	x
FC(F)(F)COc1cc(-c2nnc(SCc3ccccc3)n2Cc2ccco2)cc(OCC(F)(F)F)n1	-1%	u	18µM*	0%	0%
COc1ccc(-c2nn(-c3ccccc3)cc2/C=C/C(=O)NCCCn2ccnc2)cc1OC	-7%	u	16µM*	-28%	3%
Cc1ccc2c(c1)[C@H]1[C@H](CO2)[C@H](c2ccccc2)[C@]2(C)C(=O)N(C)CC(=O)N12	-7%	21µM*	x	-7%	2%
Cc1ccc(C(=O)OCC(=O)Nc2ccccc2)cc1NC(=O)c1ccco1	-7%	u	u	4%	9%
O=C(NC1CCCC1)C(c1ccc(O)cc1)N(CC1CCCO1)C(=O)C1COc2ccccc2O1 (stereo not drawn)	11%	6%	u	2%	0%
CC(C(=O)NCc1ccc(F)cc1)n1ccc2cc(S(=O)(=O)N3CCCC3)ccc21 (stereo not drawn)	12%	21µM*	u	-17%	-1%
SMILES	mIDH1 inhibitor	Nrf2 block	ELG1 DNA repair	A549 viability	Nrf2 activator
CCCn1cc(S(=O)(=O)c2ccc(C)c(C)c2)c(=O)c2cc(F)c(N3CCCCC3)cc21	6%	-21%	x	1%	0%
Nc1nc(SCC(=O)O)c2[nH]cnc2n1	x	-1%	x	-2%	x
NC(=O)[C@H]1CC2(CC(c3cccc(NC(=O)COc4ccc(Cl)cc4)c3)=NO2)CN1C(=O)c1ccc(Cl)cc1 (stereo partly drawn)	-3%	26µM*	u	u	-3%
COc1cc(F)c(C2=CC(=O)C[C@H](c3ccc4c(c3)OCO4)C2)cc1F	7%	-12%	16µM*	1%	-1%
CCN(CC)C(=O)c1c(NC(=O)c2ccccc2)sc(C)c1C	5%	4%	-1%	-4%	3%
Cc1nc2ccccc2c2oc(C(=O)N3CCc4ccccc4C3)cc12	-5%	u	26µM*	0%	0%
Cc1ccc(Cc2cnc(NC(=O)c3ccc4c(c3)CC(c3ccccc3)OC4=O)s2)cc1 (stereo not drawn)	16%	-25%	x	1%	2%
COC(=O)C/C=C/[C@@H](C)[C@@H](/C=N/O[C@@H](C)c1cn([C@H](CO)Cc2ccccc2)nn1)NS(=O)(=O)c1ccc(C)cc1	x	x	-7%	x	x
CCC1(c2ccc(Cl)cc2)NC(=O)N(Cc2ccc(C(=O)OC)cc2)C1=O (stereo not drawn)	-2%	-7%	21µM*	-8%	4%
CCOc1cc(C2NN=C(c3ccccc3)S2)ccc1OCc1ccccc1Cl (stereo not drawn)	4%	u	u	4%	u
CCCCN(CCCC)CCNC(=O)c1cc(=O)[nH]c2ccc(S(=O)(=O)N3CCCCCC3)cc12	-17%	x	x	18%	-1%
O=C(C1CCN(S(=O)(=O)N2CCOCC2)CC1)N1CCN(c2ccccc2F)CC1	-8%	2%	-9%	3%	0%
COc1ccc(C2Nc3ccccc3C(=O)N2Cc2ccccc2)cc1COc1ccc([N+](=O)[O-])c(C)c1 (stereo not drawn)	x	-8%	x	-2%	x
O=C(COc1ccc([N+](=O)[O-])cc1)N1CCC(c2nc3ccccc3s2)CC1	-13%	15µM*	x	-25%	-1%
O=C1CCCC2=C1C1(CCCC1)N=C(Nc1nc3cc4ccccc4cc3o1)N2	x	-2%	x	-2%	x
CC(=O)N1CCc2cc(S(=O)(=O)CCC(=O)N3CCN(c4cc(C)ccc4C)CC3)ccc21	-1%	15µM*	u	0%	0%
Cc1ccccc1-c1cc(C(=O)Nc2nc3c(s2)CCCC3)c2ccccc2n1	1%	-18%	-2%	-9%	0%
Cc1cc(C)cc(N2C(=O)CSC23C(=O)N(CC(=O)NCCc2ccccc2)c2ccccc23)c1 (stereo not drawn)	-3%	14%	x	-11%	0%
Cc1[nH]c2c(ccc3cccnc32)c1C	0%	-8%	15µM*	-5%	3%
COCCNC(=O)C(c1ccc(O)cc1)N(Cc1ccccc1)C(=O)CCC(=O)Nc1nccs1 (stereo not drawn)	0%	2%	14%	1%	-1%
O=C(c1ccc2ncsc2c1)N1CCN(c2ccccc2Cl)CC1	0%	3%	u	7%	2%
CCc1cccc(NS(=O)(=O)c2ccc3c(c2)n(C)c(=O)n3C)c1	3%	13µM*	-24%	-6%	2%

From PubChem
